# beta cell repl – MIN6 beta-cell proliferation induction | 0.29% of 330,000 active | MIN6 cells proliferation, ATPlite luminescence, 48 h; cells starved in 0.2% serum; 100% = growth in 10% serum | proliferation, % at 10 µM | AID 2380;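 active = compounds whose signal lies at least 3.5 SD above the mean of all wells on their plate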
# CHT allo act – allosteric activators of human choline transporter CHT; 0.49% of 310,000 active; CHT-expressing cells, membrane potential dye, choline EC20; active compounds read high; LV-AA mutant CHT in HEK293 cells; Q9GZV3; B-score at 10 µM; AID 488977;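 active = initial fluorescence not abnormally high and integrated response B-score, plate-corrected, over 3 SD above library mean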
# Target sequence (Q9GZV3 whole entry, looked up): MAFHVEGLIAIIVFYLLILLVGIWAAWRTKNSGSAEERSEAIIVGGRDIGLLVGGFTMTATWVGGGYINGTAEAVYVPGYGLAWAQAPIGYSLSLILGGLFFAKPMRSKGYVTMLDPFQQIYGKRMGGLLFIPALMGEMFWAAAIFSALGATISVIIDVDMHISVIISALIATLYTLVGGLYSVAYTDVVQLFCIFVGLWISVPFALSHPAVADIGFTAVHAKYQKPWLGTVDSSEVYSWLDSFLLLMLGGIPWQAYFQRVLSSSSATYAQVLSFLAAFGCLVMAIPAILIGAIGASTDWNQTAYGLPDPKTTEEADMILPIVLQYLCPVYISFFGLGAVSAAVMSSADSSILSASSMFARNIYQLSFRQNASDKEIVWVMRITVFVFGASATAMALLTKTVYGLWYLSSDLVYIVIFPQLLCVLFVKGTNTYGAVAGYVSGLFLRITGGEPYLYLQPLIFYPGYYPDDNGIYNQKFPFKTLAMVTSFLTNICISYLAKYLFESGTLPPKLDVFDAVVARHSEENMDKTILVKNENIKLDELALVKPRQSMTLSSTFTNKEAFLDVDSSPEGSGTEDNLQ
# CHT block – human CHT choline transport inhibition | Q9GZV3 | 0.86% of 310,000 active | CHT-expressing cells, membrane potential dye, choline response; active compounds read low | B-score at 10 µM | AID 488975;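 active = B-score over 3 SD under the library average, and starting fluorescence ratio not unusually high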;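 also: choline stimulus applied at its EC90 after an EC20 pre-addition; B-score computed on integrated fluorescence ratio after choline addition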
# TAG inh – triacylglycerol accumulation inhibition; H9c2 cells, Nile Red lipid (TAG) fluorescence; cells loaded with 200 µM oleic acid; inhibition, % at 12.5 µM; 0.66% of 230,000 active; AID 651582;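 active = pattern-corrected inhibition of lipid staining of at least 50% with the nuclear-stain viability signal not falling by more than 50%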
# CHT block conf – confirmation of human choline transporter CHT inhibitors; shares compounds with CHT block; CHT-expressing cells, choline membrane potential dye; LV-to-AA substituted CHT, HEK293 cells; CHT activity remaining % of control (active compounds read low), % at 10 µM; 70% of 2,400 active;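 active = choline transporter activity left, mean of duplicates at 10 µM, below buffer-only control mean minus 3 SD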;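 also: depolarization triggered by choline at its EC90 following an EC20 pre-addition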
# HEK293 MPD ctr – counter-screen for CHT inhibitors: effect in parental HEK293 cells | shares compounds with CHT block | membrane potential dye, choline response; active = decrease or increase beyond buffer ±3SD | membrane potential ratio readout (active if shifted either direction beyond buffer ±3SD; no single direction) at 10 µM | 4% of 2,400 active | AID 493222;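 also: parental cells lack the transporter so any hit is non-specific; ratio is peak minus trough fluorescence over baseline after EC90 choline challenge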
# Numbers stand for hits; – = inactive; · = no result given. An excerpt weighted towards active compounds, which were near 1.7% of everything screened.
SMILES,beta cell repl,CHT allo act,CHT block,TAG inh,CHT block conf,HEK293 MPD ctr
CC(C)(C)NC(=O)CSc1nnc(C2CC2)n1-c1ccccc1,–,–,–,–,·,·
COC(=O)N/N=C/c1cc(C)n(-c2ccccc2)c1C,–,–,-8.35,·,23.4%,–
O=C(Nc1ccccc1F)N1CCc2ccccc2C1,–,–,–,–,·,·
CC(C)NC(=O)c1ccc2c(=O)n(C3CCCC3)c(=S)[nH]c2c1,–,–,–,–,·,·
CCCCn1c(SCCN2CCCCC2)nc2c1c(=O)n(C)c(=O)n2C,·,·,·,–,·,·
CCOCCCNS(=O)(=O)c1ccc(NC(=O)c2ccc(OC)c([N+](=O)[O-])c2)cc1,–,–,–,·,·,·
COc1ccc(Nc2nc3ccccc3n2C)cc1,–,–,-6.5,–,53%,–
Cc1cc(/C=N/N2CCN(C)CC2)c(C)n1-c1ccc(Cl)cc1,–,–,–,–,·,·
CCCn1c(=O)c2ccccc2n2c(SCCOc3ccccc3)nnc12,–,–,-6.2,·,–,–
Cc1ccc(NC(=S)NNc2ccc([N+](=O)[O-])cc2S(=O)(=O)Nc2ccccc2C(=O)O)cc1C,·,–,-7.19,·,50.0%,–
CCOC(=O)c1ccc(NS(=O)(=O)c2ccc3c(c2)NC(=O)CCS3)cc1,–,–,-5.1,·,64%,–
CC(=O)Nc1ccc(S(=O)(=O)NC2=C(N3CCN(Cc4ccccc4)CC3)C(=O)c3ccccc3C2=O)cc1,·,–,-6.2,–,40.9%,2.29
O=C(NNC(=S)Nc1ccccc1)c1cc(Br)ccc1Cl,–,–,-5.8,–,54%,–
CC(C)C[C@@H](CO)N1CCN(Cc2ccccc2)CCC1=O,–,–,–,–,·,·
COc1ccc(Cc2nnc(NC(=O)c3ccccc3[N+](=O)[O-])s2)cc1,–,–,-7.14,–,26.4%,–
CCCOP(=O)(c1ccc(N(C)C)cc1)C(O)c1ccc(Br)cc1 (centres undefined),–,–,-5.77,·,68.0%,–
O=C(Nc1ccccc1Br)C1CCCN1S(=O)(=O)c1cccc2nsnc12 (centres undefined),–,–,-7.9,·,23%,–
CCOc1ccc(Nc2ccnc3cc(Cl)ccc23)cc1,–,–,–,–,·,·
COC(=O)N/N=C/c1cc(C)n(-c2ccc(F)cc2)c1C,–,–,–,–,·,·
Cc1ccc(Nc2nc(CSc3nnc(-c4ccc(F)cc4)n3C)cs2)cc1,–,–,-6,·,48%,–
CCc1ccc(-n2c(C)cc(/C=N/NC(=O)c3ccncc3)c2C)cc1,–,–,–,·,·,·
Cc1ccc(S(=O)(=O)N2[C@H](c3cccc(Cl)c3)CC(=O)[C@@H]3CN(S(=O)(=O)c4ccccc4C)[C@H](c4ccc(Cl)cc4)C[C@@H]32)cc1,·,·,·,–,·,·
CCC(=O)Nc1ccc(NC(=O)CSc2nnnn2Cc2ccccc2)cc1C,–,·,·,·,·,·
N#Cc1ccc(C(=O)N2CCCC(c3cc(C(=O)NCc4cccnc4)no3)C2)cc1 (centres undefined),·,·,·,–,·,·
CCCn1c(=O)n(C)c(=O)c2c(SCC(=O)Nc3cc(C)on3)nc(C(C)(C)C)nc21,–,·,·,–,·,·
SMILES,beta cell repl,CHT allo act,CHT block,TAG inh,CHT block conf,HEK293 MPD ctr
CCN(CC)S(=O)(=O)c1cc(C(=O)Nc2nncs2)c(Cl)cc1Cl,–,–,-9.5,·,50%,–
Cc1nc2cc(C(=O)N3c4ccccc4CC3C)ccc2s1 (centres undefined),–,–,-5.3,–,56%,–
CC(C)C(NC(=O)c1ccccc1Cl)C(=O)OCc1nc2scc(-c3ccccc3Cl)c2c(=O)[nH]1 (centres undefined),–,–,-5.1,·,–,–
COc1cc2c(cc1NC(=O)Nc1ccc(C)cc1)oc1ccccc12,–,–,–,–,·,·
CCCc1nc(NCCO)c(C#N)c2c1CCCC2,–,–,-8,–,–,–
O=C(NCCCc1ccccc1)c1cncc(Br)c1,–,–,–,·,·,·
c1ccc(CN2CCN(c3nc4ccccc4n4cnnc34)CC2)cc1,–,–,-5.5,–,59%,–

# Source: PubChem BioAssay (several laboratories)
